Source: the supplement of paper PMC12645437, “Orthogonal IMiD-Degron Pairs Induce Selective Protein Degradation in Cells” (ACS Chemical Biology, 2025)
Over roughly 8,300 sequences, “log2 fold change of degron read counts, EGFP-low vs EGFP+ sorted cells (limma voom), compound-induced degradation” has its median near -1.1; the highest 2% begin near 3.2. The sample holds the highest values, similar sequences and a random draw of the others, so the mix is not that of the screen.

T1: CRBN, Q96SW2
T1 chain: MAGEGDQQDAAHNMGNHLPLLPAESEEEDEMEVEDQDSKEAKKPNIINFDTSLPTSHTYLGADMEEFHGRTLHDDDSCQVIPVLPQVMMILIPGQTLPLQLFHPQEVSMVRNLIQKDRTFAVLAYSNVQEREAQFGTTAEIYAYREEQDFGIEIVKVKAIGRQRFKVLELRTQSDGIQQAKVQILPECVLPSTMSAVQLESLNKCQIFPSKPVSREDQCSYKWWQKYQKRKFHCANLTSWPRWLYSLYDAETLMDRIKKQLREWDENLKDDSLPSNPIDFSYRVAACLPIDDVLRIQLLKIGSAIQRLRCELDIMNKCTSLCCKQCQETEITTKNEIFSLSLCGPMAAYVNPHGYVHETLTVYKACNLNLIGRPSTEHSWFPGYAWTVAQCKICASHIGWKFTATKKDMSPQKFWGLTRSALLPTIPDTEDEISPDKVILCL


Target: T1, CRBN, Q96SW2
Assay: log2 fold change of degron read counts, EGFP-low vs EGFP+ sorted cells (limma voom), compound-induced degradation; higher = more compound-induced degradation of the degron-EGFP fusion; degrons are variants of IKZF1/3 zinc finger 2; compound dose not given here
Settings: Jurkat, 18 h
[1] = compound: compound 19 (5-tert-butyl-thalidomide)
[2] = compound: compound 22 (5-morpholino-thalidomide)
[3] = compound: compound 33 (diphenyl IMiD analogue)
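Note: pooled lentiviral library of zinc finger degron-EGFP fusions in mCherry-positive Jurkat cells, FACS-sorted after compound exposure, with degron abundance counted by next-generation sequencing.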

Row | Sequence | log2 fold change of degron read counts [1] | log2 fold change of degron read counts [2] | log2 fold change of degron read counts [3] | log2 fold change of degron read counts (compound: thalidomide)
1 | FCCDICGAFFTQKGNLLRHIKL [46F_47C_49D_50I_52G_53A_54F_55F_67L_, Q9UKT9] | -0.849 | -1.43 | -0.311 | -2.26
2 | FSCPQCGAHFTQKGNLLRHIKL [46F_47S_49P_50Q_52G_53A_54H_55F_67L_, Q9UKT9] | -1.06 | -2.04 | -0.649 | -1.51
3 | FSCSVCGHMFTQKGNLLRHIKL [46F_47S_49S_50V_52G_53H_54M_55F_67L_, Q9UKT9] | -2.17 | -2.85 | -2.33 | -2.67
4 | FHCNICGAGFTQKGNLLRHIKL [46F_47H_49N_50I_52G_53A_54G_55F_67L_, Q9UKT9] | 1.76 | 0.175 | 1.2 | -0.885
5 | FSCPICGRFFTQKGNLLRHIKL [46F_47S_49P_50I_52G_53R_54F_55F_67L_, Q9UKT9] | -0.54 | -1.4 | -0.477 | -1.17
6 | FKCEICGRDFTQKGNLLRHIKL [46F_47K_49E_50I_52G_53R_54D_55F_67L_, Q9UKT9] | -3.16 | -3.46 | -3.24 | -2.51
7 | FYCPICGRFFTQKGNLLRHIKL [46F_47Y_49P_50I_52G_53R_54F_55F_67L_, Q9UKT9] | -0.827 | -0.851 | -1 | -2.07
8 | LLCEICGFACTQKGNLLRHIKL [46L_47L_49E_50I_52G_53F_54A_55C_67L_, Q9UKT9] | 0.644 | -0.727 | 0.56 | 1.35
9 | FLCDQCGAYFTQKGNLLRHIKL [46F_47L_49D_50Q_52G_53A_54Y_55F_67L_, Q9UKT9] | -3.04 | -2.52 | -2.25 | -2.41
10 | LLCEICGFQCTQKGNLLRHIKL [46L_47L_49E_50I_52G_53F_54Q_55C_67L_, Q9UKT9] | 0.49 | -0.719 | 0.751 | 1.99
11 | LDCEICGFQCTQKGNLLRHIKL [46L_47D_49E_50I_52G_53F_54Q_55C_67L_, Q9UKT9] | -0.786 | -1.68 | -1.53 | -0.616
12 | LCCEICGFQCTQKGNLLRHIKL [46L_47C_49E_50I_52G_53F_54Q_55C_67L_, Q9UKT9] | 1.95 | 1.72 | 1.6 | 1.91
13 | LFCEICGFQCTQKGNLLRHIKL [46L_47F_49E_50I_52G_53F_54Q_55C_67L_, Q9UKT9] | 3.43 | 3.41 | 1.96 | 2.09
14 | LSCEICGFQCTQKGNLLRHIKL [46L_47S_49E_50I_52G_53F_54Q_55C_67L_, Q9UKT9] | 2.4 | 1.95 | 0.752 | 1.19
15 | LACEICGFQCTQKGNLLRHIKL [46L_47A_49E_50I_52G_53F_54Q_55C_67L_, Q9UKT9] | 3.16 | 2.06 | 0.631 | 0.66
16 | LQCEICGFQCTQKGNLLRHIKL [46L_47Q_49E_50I_52G_53F_54Q_55C_67L_, Q9UKT9] | 0.99 | 0.223 | 1.43 | 3.3
17 | LWCEICGFQCTQKGNLLRHIKL [46L_47W_49E_50I_52G_53F_54Q_55C_67L_, Q9UKT9] | 3.2 | 3.49 | 2.53 | 1.13
18 | LICEICGFQCTQKGNLLRHIKL [46L_47I_49E_50I_52G_53F_54Q_55C_67L_, Q9UKT9] | 0.761 | 2.3 | 2.38 | 3
19 | LYCEICGFQCTQKGNLLRHIKL [46L_47Y_49E_50I_52G_53F_54Q_55C_67L_, Q9UKT9] | 3.53 | 3.71 | 2.78 | 1.8
20 | LMCEICGFQCTQKGNLLRHIKL [46L_47M_49E_50I_52G_53F_54Q_55C_67L_, Q9UKT9] | 0.286 | 0.912 | 2.55 | 2.04
21 | LECEICGFQCTQKGNLLRHIKL [46L_47E_49E_50I_52G_53F_54Q_55C_67L_, Q9UKT9] | -0.896 | -1.36 | 0.772 | 2.01
